UHRF1 binding: human UHRF1 methylated DNA binding inhibitors | Q96T88 | inhibition, % at 4.4 µM | AID 687016 | UHRF1 binding to methylated oligo, TR-FRET | 0.75% of 370,000 active; in the data active = inhibition above about 21%;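 note: UHRF1 SRA domain binding a hemimethylated CpG hairpin DNA probe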
Target sequence (Q96T88 whole entry, looked up, the tested form may be a part): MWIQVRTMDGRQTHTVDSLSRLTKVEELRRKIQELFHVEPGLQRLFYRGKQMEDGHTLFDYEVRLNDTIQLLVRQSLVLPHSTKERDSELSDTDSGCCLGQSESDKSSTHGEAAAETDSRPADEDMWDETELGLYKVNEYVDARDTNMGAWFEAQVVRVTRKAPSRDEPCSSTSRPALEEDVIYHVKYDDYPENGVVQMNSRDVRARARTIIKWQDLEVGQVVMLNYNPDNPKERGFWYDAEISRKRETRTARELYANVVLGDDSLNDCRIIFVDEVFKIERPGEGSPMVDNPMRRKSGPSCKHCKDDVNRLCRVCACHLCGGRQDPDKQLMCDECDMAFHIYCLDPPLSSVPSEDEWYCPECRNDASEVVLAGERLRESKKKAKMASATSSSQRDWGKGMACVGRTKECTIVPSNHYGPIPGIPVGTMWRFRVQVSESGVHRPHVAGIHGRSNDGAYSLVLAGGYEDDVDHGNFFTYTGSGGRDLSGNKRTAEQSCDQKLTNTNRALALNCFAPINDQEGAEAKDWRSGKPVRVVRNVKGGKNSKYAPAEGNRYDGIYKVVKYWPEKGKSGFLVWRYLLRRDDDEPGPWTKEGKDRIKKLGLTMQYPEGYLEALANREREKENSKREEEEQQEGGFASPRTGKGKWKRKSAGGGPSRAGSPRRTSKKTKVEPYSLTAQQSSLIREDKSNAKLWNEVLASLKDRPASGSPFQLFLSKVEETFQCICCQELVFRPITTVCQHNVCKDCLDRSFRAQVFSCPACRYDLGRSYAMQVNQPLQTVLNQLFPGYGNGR
LEDGF integ inh: blocks HIV-1 LEDGF/p75-dependent DNA integration. TR-FRET IN-LEDGF/p75 DNA integration, Eu/Cy5. inhibition, % at 3.7 µM. 0.64% of 370,000 active. AID 743269;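 active = inhibition above the screen-wide mean plus 3 SD, cut at about 13% in these data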;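 note: signal is the Cy5 over europium emission ratio at 671 and 618 nm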
PLC-beta3 inh: blocks human PLC-beta3 enzyme activity; 0.18% of 370,000 active; Purified PLC-beta3, fluorogenic substrate, fluorescence; inhibition, % at 12.2 µM; in the data active = inhibition above about 11%
MBD2 DNA inh: inhibitors of human MBD2 binding to methylated oligonucleotide. 0.31% of 370,000 active. inhibition, % at 4.4 µM. Q9UBB5. TR-FRET; in the data active = inhibition above about 13%
PLC-gamma1 inh: inhibitors of human phospholipase C gamma1 | 0.84% of 370,000 active | P19174 | purified PLC-gamma1, fluorogenic substrate, fluorescence | inhibition, % at 12.2 µM | AID 720700; in the data active = inhibition above about 9.5%
Numbers stand for hits; i = inactive. Sampled rows, rich in hits. Any-hit rate of the full collection: about 2.3%.

SMILES | UHRF1 binding | LEDGF integ inh | PLC-beta3 inh | MBD2 DNA inh | PLC-gamma1 inh
CC1CCCC(C)N1/N=C/c1ccc(N(C)C)cc1 (configuration not stated) | 24 | i | i | i | i
CC1(C(=O)NC2CCCCC2)CCC(=O)N1Cc1cccnc1 (configuration not stated) | i | i | i | i | i
COC(=O)C1CN(Cc2ccc(C)cc2)CCS(=O)(=O)N1Cc1cn(Cc2ccc(OC)cc2)nn1 (configuration not stated) | i | i | i | i | i
O=C(C1CCN(c2ncnc3c2sc2cccc(F)c23)CC1)N1CCN(Cc2ccc(F)cc2)CC1 | i | i | i | i | i
CCOc1ccccc1NC(=O)COC(=O)C1CC1 | 23 | i | i | i | i
CN(C)/C=C1\N=C(c2cccnc2Oc2ccc(Cl)cc2)OC1=O | i | i | i | i | i
CC(C)C[C@@H](COCc1ccc([N+](=O)[O-])cc1)N1CCN(C(=O)c2ccc(C(F)(F)F)cc2)CCC1=O | 22 | i | i | i | i
COc1ccc(S(=O)(=O)N2CCN(CC(=O)c3ccc(O)c(O)c3)CC2)cc1 | i | 61 | i | i | i
Fc1ccc(CSc2nnc(CN3CCOCC3)n2-c2ccccc2)c(Cl)c1 | 43 | i | i | i | i
O=C(Nc1nc(-c2cc(Cl)sc2Cl)cs1)c1ccc(Br)s1 | i | i | i | 21 | i
CCc1ccc(S(=O)(=O)/N=C2\C=C(Nc3ccc(C(=O)O)cc3)C(=O)c3ccccc32)cc1 | i | 29 | i | i | i
C=CCN1[C@H](CO)[C@H](c2ccc(Br)cc2)[C@@H]1C#N | i | i | i | i | i
C=CCn1cccc(C(=O)Nc2cc(OC)ccc2OC)c1=O | 29 | i | i | i | i
Cc1ccc(S(=O)(=O)Nc2ccc(Nc3nccn4c(-c5cccc(OC(F)(F)F)c5)cnc34)cc2)cc1 | 90 | i | i | i | i
COc1ccc(NC(=O)CN2CCN(CC(=O)Nc3cc(OC)cc(OC)c3)CC2)cc1 | i | i | i | i | i
O=C1CC(NS(=O)(=O)c2cccnc2)CN1c1ccccc1 (configuration not stated) | i | i | i | i | i
Cc1ccc(NC(=O)c2sc3nc[nH]c(=O)c3c2C)c(C)c1 | 23 | i | i | i | i
N#Cc1ccc(/C=C2\CC3(OC(=O)C4CCCCC4)CCCN2C3)cc1 (configuration not stated) | i | i | i | i | i
COc1ccc(C)cc1NC(=O)C(Sc1nncn1C)c1ccccc1 (configuration not stated) | 24.2 | i | i | i | i
N#Cc1ccc(/C=C2\CC3(OC(=O)c4ccc(F)cc4)CCCN2C3)cc1 (configuration not stated) | i | i | i | i | i
O=c1c2cnn(-c3ccccc3)c2ncn1CCc1ccccc1 | 47 | i | i | i | i
Cc1ccc(/C=C/S(=O)(=O)NCC(=O)OCC(=O)Nc2ccc(C(N)=O)cc2)cc1 | 22.9 | i | i | i | i
CCCCNS(=O)(=O)/C=C/c1cc(C)ccc1CNC(=O)OC(C)(C)C | i | i | i | i | i
CCOc1ccc(NC(=O)CN2CCCN(c3ccc(OC)cc3)CC2)cc1 | i | i | i | i | i
COC(=O)C1CN(Cc2ccc(F)cc2)CCS(=O)(=O)N1Cc1cn(CCOC(C)=O)nn1 (configuration not stated) | i | i | i | i | i
SMILES | UHRF1 binding | LEDGF integ inh | PLC-beta3 inh | MBD2 DNA inh | PLC-gamma1 inh
O=C(CSc1nnc(-c2cnccn2)n1-c1ccccc1)Nc1ccc2cn[nH]c2c1 | i | i | i | i | i
C[C@@H]1CCN(C2CC2)S(=O)(=O)c2ccc(N3CC[C@@H](N(C)C)C3)cc2O1 | i | i | i | i | i
O=C(NCc1cccnc1)O[C@H]1CC[C@@]23CCCN2C(=O)CCC[C@H]3C1 | i | i | i | i | i
Cc1ccc(CNC(=O)C2CC(=O)N(C3CCCCCC3)C2)cc1 (configuration not stated) | 36.8 | i | i | i | i
N#CCc1cccnc1Sc1ccc(Cl)cc1 | 26 | i | i | i | i
CC1=C2NC(N)=[N+](Cc3ccc4c(c3)OCO4)CC2NOC1 (configuration not stated) | i | i | i | i | i
Cc1ccccc1OCC(O)CNC1CCC(NCC(O)COc2ccccc2C)CC1 (configuration not stated) | i | i | i | i | 16
CN(C)C(CNC(=O)CCNS(=O)(=O)c1ccccc1C(F)(F)F)c1ccccc1 (configuration not stated) | i | i | i | i | i
COc1ccc2cc3[n+](cc2c1O)CCc1cc2c(cc1-3)OCO2 | i | 27 | i | i | i
c1ccc(CCSc2nnc(-c3cccnc3)n2Cc2ccccc2)cc1 | i | i | i | i | i
O=C1[C@@H](C2CC2)[C@@H]2c3ccccc3C=NN2[C@@H]2c3ccccc3C=NN12 | i | i | i | i | i
O=C(OC1CC2CCC(C1)[N+]21CCCC1)C(O)(c1ccccc1)c1ccccc1 (configuration not stated) | i | i | i | i | i
O=C(NCCCN1CCN(c2ccc(F)cc2)CC1)Nc1ccccc1 | i | i | i | i | i
CCN(c1ccccc1)S(=O)(=O)c1cccc(C(=O)NCC(c2ccc(F)cc2)N2CCOCC2)c1 (configuration not stated) | 42.8 | i | i | i | i
N=C(N)SCc1ccc(O)c([N+](=O)[O-])c1 | 38 | i | i | i | i
COc1ccc(/C=C2\CC3(OC(=O)c4ccc(F)cc4)CCCN2C3)cc1 (configuration not stated) | i | i | i | i | i
COC(=O)C(C(=O)N1CCN(C)CC1)C1CCCCCC1 (configuration not stated) | i | i | i | i | i
CCC(C)NC(=O)CN1C(=O)C2CCCCN2C(=O)c2ccccc21 (configuration not stated) | i | i | i | i | i
O=C(OC12CCCN(C1)/C(=C/c1ccncc1)C2)c1ccco1 (configuration not stated) | i | i | i | i | i
Fc1ccc(CNC(=S)NCc2cccc(Cl)c2)cc1 | 30 | i | i | i | i
COc1ccc(/C=C/c2nc(-c3ccccc3O)n[nH]2)cc1 | 66 | i | i | i | i
CCCC[n+]1ccn(C2=C([O-])c3ccccc3C(=O)/C2=N\S(=O)(=O)c2ccc(Br)cc2)c1 | i | i | i | i | i
CCCCOc1ccc(S(=O)(=O)n2c(C)nc3ccccc32)cc1 | 43 | i | i | i | i
